High-throughput results as filed in PubChem.
Tgondii IFNg – T. gondii growth inhibition under IFN-gamma | activity change, negative = inhibition, % (concentration not given with the values) | 69,000 compounds, 3.8% hits | Toxoplasma gondii growth in IFN-gamma-treated host cells; hits give low values; in the data active means activity change below about -70%, passing the limit was not always enough;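 further: host cells are HeLa cells infected with Toxoplasma gondii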
Numbers without * were called inactive. The entries come from a sample that favours hits as a whole.

SMILES | Tgondii IFNg
Cc1ccc(NC(=O)C(=O)NCCc2csc(-c3ccc(F)cc3)n2)cc1 | 47
COc1cncc(C(=O)Nc2ccc(C)c(F)c2)c1 | -15
CCN(CCN(C)C)c1ncc(-c2cnccn2)c(-c2cccs2)n1 | 5
CC1=C(C(=O)NCCCOC(C)C)C2(CCN(S(C)(=O)=O)CC2)OC1=O | 16
Cc1ccc2nc(SCC(=O)N3Cc4cnn(CCO)c4C3)[nH]c2c1 | -3
Cc1ccc(C)c(-c2coc(-c3ccc(NC(=O)Nc4ccc(C)c(F)c4)cc3)n2)c1 | 1
Cn1cnnc1C1CCN(c2nc(-c3ccncc3)nc3c2CNC3)CC1 | 5
O=C(Nc1ccc(F)c(F)c1)c1c(O)c2cccnc2n(-c2ccccc2)c1=O | 31
Cc1ccc(C)c(NC(=O)C(=O)NCCc2csc(-c3cccc(F)c3)n2)c1 | -101*
Cc1cccc(Nc2nc(C(=O)NCc3ccccc3Cl)nc3ccccc23)c1 | -59
CN1CCC2(COCCN(S(=O)(=O)c3cccc(F)c3)C2)C1 (centres undefined) | 12
C[C@]12CCC3c4ccc(OC(=O)c5ccccc5)cc4CCC3C1CCC2=O (some centres undefined) | 18
Cn1nc(-c2cccs2)cc1C(=O)O | -2
CCOC(=O)c1cccc(NC(=O)c2ccncc2)c1 | 26
COc1cccc(C(NC(=O)Cc2sc(C)nc2C)c2ccccc2)c1 (centres undefined) | 19
CCCCC(Nc1nc(C)nc2c1cnn2C)c1cccnc1 (centres undefined) | -5
COc1ccccc1OCCn1cccc1CN1CC2C[C@@H](O)CN2C[C@@H]1C (some centres undefined) | 25
CCc1ccc(S(=O)(=O)NCCc2csc(-c3ccc(F)cc3)n2)s1 | -67
COc1ccc(OC)c(NC(=O)Cn2c(=O)cc(C(=O)N3CCCC3)c3ccccc32)c1 | 2
O=c1[nH]cnc2c1ncn2[C@H]1CC[C@@H](CO)O1 | 9
CCOC(=O)CNc1nc(C(C)(C)C)nc2c1cnn2C | -4
CCCc1nnc(SCC(=O)NC2CC3CCC2C3)o1 (centres undefined) | -14
O=C(Nc1cnn(C23CC4CC(CC(C4)C2)C3)c1)C1CC(c2c(F)cccc2Cl)=NO1 (centres undefined) | -84*
Cc1nn(C(c2ccccc2)C(O)(c2ccccc2)c2ccccc2)c(C)c1Br (centres undefined) | -67
CC(CC(=O)N1C[C@@H](c2ccccc2)[C@H]2[C@H]1CCCCCN2C)n1ccnc1 (some centres undefined) | -9
SMILES | Tgondii IFNg
COC(=O)C1CCCN1C(=O)C1(Oc2ccc(C)cc2)CCNCC1 (centres undefined) | -4
Cc1ccc(-c2cn[nH]c2C2CCCN(C(=O)c3ccc[nH]3)C2)cc1 (centres undefined) | -92*
Cc1cnn(Cc2nc(-c3ccc(NC(=O)c4ccccc4Cl)cc3)oc2C)c1 | -84*
CCOc1ccc(CNC(=O)c2ccc(-c3nc(CN4CCc5ccccc54)c(C)o3)cc2)cc1 | 10
CN(CCC(C)(C)O)C(=O)c1ccc(N)nc1 | 12
COc1ccc(-c2cc(N)nc(N)n2)cc1 | 16
CSc1ccc(C2c3[nH]c4ccccc4c3CCN2C(=O)CCc2cccs2)cc1 (centres undefined) | -85*
FC(F)(F)c1ccc(-c2nnc(COc3ccccc3Cl)o2)cc1 | 21
O=C(O)c1[nH]ncc1CN1CCCC(c2[nH]ncc2-c2ccccc2)C1 (centres undefined) | -1
C=CC(=O)N1CCC2C(C[C@@H](CN3CCCC3)N2c2nccs2)C1 (some centres undefined) | 3
CCn1c(-c2cc(NC(=O)c3cccnc3)n[nH]2)cc2ccc(OC)cc21 | -30
C=CCn1c(=O)c(C(=O)Nc2ccc(C)c(C)c2)c(O)c2ccccc21 | 313
O=C(c1ccc(F)c(F)c1Nc1ccc(I)cc1F)N1CC(O)([C@@H]2CCCCN2)C1 | -49
COCCN1CCO[C@H]2CCN(C(=O)c3cc(C)[nH]n3)C[C@H]21 | -55
CCc1ccccc1NC(=O)c1nnn(Cc2nc(-c3cccc(OC)c3OC)oc2C)c1C | -84*
Cc1nnnn1Cc1ccc(C(=O)N2CCOC(C(F)(F)F)C2)cc1 (centres undefined) | 3
CCN1c2cc(C)ccc2-n2cccc2C12CCN(S(=O)(=O)c1cccc(Cl)c1)CC2 | -84*
O=C(c1ccn[nH]1)N1CCC(c2cc3nc(-c4cccs4)cc(C(F)(F)F)n3n2)C1 (centres undefined) | -46
CCN(CC)c1ccc2c(C)c(CC(C)=O)c(=O)oc2c1 | -98*
CC(C)CN1C(=O)CCc2cc(NS(=O)(=O)c3cccc(Cl)c3)ccc21 | -80*
O=C1OCCN1CC(=O)N(CC#Cc1ccccc1)C1CCCC1 | -39
Cc1ccccc1-c1ccc2c(c1)O[C@@H](CN(C)C(=O)Nc1ccc(C(F)(F)F)cc1)[C@H](C)CN([C@H](C)CO)S2(=O)=O | -92*
COc1ccccc1-c1cc2c(=O)n(Cc3nc(-c4cccc(OC)c4OC)oc3C)ccn2n1 | -19
C[C@H](CO)N1C[C@H](C)[C@@H](CN(C)C(=O)Nc2cccc(F)c2)Oc2cc(C#CC3(O)CCCC3)ccc2S1(=O)=O | -93*
COc1ccc(-c2noc(CC(=O)NCc3ccccc3)c2-c2ccc(OC)cc2)cc1 | -62
COc1ccccc1N1CCN(C(=S)c2ccccc2OC(F)(F)F)CC1 | -27
